This note sets out measurements from PubChem BioAssay (NCATS).

Inconclusive results are not listed. The source made the active and inactive calls. The call rests on the fitted dose curve.

Experiment [1] in a line: Primary qHTS for inhibitors of SARS-S pseudo-typed particle cell entry (AID 1479145). Further: nearly all actives have a fitted effect of over 45% in size. Further: potency means the concentration at half of the fitted maximal effect. On the technique in general: qHTS replaces the single test concentration by a dilution series.
Experiment [2] is described as follows: Primary qHTS for Huh7 cytotoxicity: counterscreen for inhibitors of MERS-S pseudotyped particle cell entry (AID 1479147).
A short description of experiment [3]: Primary qHTS for inhibitors of MERS-S pseudo-typed particle cell entry (AID 1479149). Further: nearly all actives have a fitted effect of over 60% in size. Further: potency means the concentration at half of the fitted maximal effect.
Experiment [4] can be described thus: Primary qHTS for Vero E6 cytotoxicity: counterscreen for inhibitors of SARS-S pseudo-typed particle cell entry (AID 1479150). Further: potency means the concentration at half of the fitted maximal effect.
Experiment [5] is described as follows: Confirmatory qHTS for VERO E6 Cytotoxicity Assay: Counterscreen for SARS-CoV-2 CPE Assay (AID 1508605). Further: series mostly up to about 20 µM; nearly all actives have a fitted effect of over 60% in size.
Experiment [6] in a line: Confirmatory qHTS for activators (rescue) of SARS-CoV-2 Cytopathic Effect (CPE) (AID 1508606). Further: potency means the concentration at half of the fitted maximal effect; nearly all actives have a fitted effect of over 70% in size.

On to `Oc1c(Cl)cc(Cl)c(Cl)c1Cc1c(O)c(Cl)cc(Cl)c1Cl`, for which the Potency in experiment [1] is 2.82 µM (active); in experiment [3], 3.55 µM (active); in experiment [4] it was 5.62 µM (active). Besides, in experiment [2], the Potency result was “inactive”.

In the case of `CC(C)(C)c1ccc(C(O)CCCN2CCC(C(O)(c3ccccc3)c3ccccc3)CC2)cc1` (stereo not given), the Potency entry in experiment [1], in experiment [2] and in experiment [4] was “inactive” in each case.

As for `CN1CCCN=C1/C=C/c1cccs1`, the Potency result in experiment [1], in experiment [2], in experiment [3] and in experiment [4] was “inactive” throughout.

`CCOC(=O)C1=C[C@]2(CC)CCCN3CCc4c(n1c1ccccc41)[C@@H]32`: the Potency result in experiment [1], in experiment [2] and in experiment [4] was “inactive” in each case.

Take `O=C(O)COC(=O)Cc1ccccc1Nc1c(Cl)cccc1Cl`: the Potency entry in experiment [1], in experiment [2], in experiment [3] and in experiment [4] was “inactive” in each case.

As for `CCN(CC)CC(=O)OCC(=O)[C@@]1(O)CC[C@H]2[C@@H]3CCC4=CC(=O)CC[C@]4(C)[C@H]3[C@@H](O)C[C@@]21C`, the Potency entry in experiment [1], in experiment [2] and in experiment [4] was “inactive” each time.

Regarding `C[C@]12CC[C@@H]3c4ccc(O)cc4CC[C@H]3[C@@H]1CCC2=O`, the Potency entry in experiment [1], in experiment [2], in experiment [3] and in experiment [4] was “inactive” in each case.

Turning to `O=C(O)CNC(=O)c1ccccc1I`, the Potency result in experiment [1], in experiment [2] and in experiment [4] was “inactive” in each case.

Consider `Cc1cccc(N(C)C(=S)Oc2ccc3c(c2)C2CCC3C2)c1` (stereo not given), for which the Potency entry in experiment [1], in experiment [2], in experiment [3] and in experiment [4] was “inactive” throughout.

With `C[C@]12CCC(=O)C=C1[C@@H]1C[C@@H]1[C@H]1[C@@H]3[C@@H]4C[C@@H]4[C@@]4(CCC(=O)O4)[C@@]3(C)CC[C@@H]12`, the Potency result in experiment [1], in experiment [2] and in experiment [4] was “inactive” each time.

Regarding `CCN(CCCCOC(=O)c1ccc(OC)c(OC)c1)C(C)Cc1ccc(OC)cc1` (stereo not given), the Potency in experiment [1] was 11.2 µM (active). For the same compound, the Potency entry in experiment [2] and in experiment [4] was “inactive” in each case.

With `CC(=O)[C@H]1CC[C@H]2[C@@H]3CC=C4C[C@@H](O)CC[C@]4(C)[C@H]3CC[C@]12C`, the Potency entry in experiment [1], in experiment [2] and in experiment [4] was “inactive” throughout.

As for `CC(=O)N(CC(=O)N(C)C)c1ccccc1`, the Potency entry in experiment [1], in experiment [2], in experiment [3] and in experiment [4] was “inactive” in each case.

Take `CC(C)[C@@H]1CC[C@@H](C)CC1=O`: the Potency entry in experiment [1], in experiment [2] and in experiment [4] was “inactive” in each case.

On to `NC(=O)c1ncn([C@@H]2O[C@H](CO)[C@@H](O)[C@H]2O)c1N`, for which the Potency result in experiment [1], in experiment [2] and in experiment [4] was “inactive” throughout.

With `O=C(CCCCC(=O)Nc1c(I)cc(I)c(C(=O)O)c1I)Nc1c(I)cc(I)c(C(=O)O)c1I`, the Potency result in experiment [1], in experiment [2], in experiment [3] and in experiment [4] was “inactive” in each case.

In the case of `CC(=O)N[C@H]1[C@H]([C@H](O)[C@H](O)CO)OC(C(=O)O)=C[C@@H]1N=C(N)N`, the Potency entry in experiment [1], in experiment [2], in experiment [3] and in experiment [4] was “inactive” in each case.

Turning to `COC(=O)Nc1nc2ccc(Sc3ccccc3)cc2[nH]1`, the Potency result in experiment [1], in experiment [2], in experiment [3] and in experiment [4] was “inactive” in each case.

For `CN1C[C@H](C(=O)N[C@]2(C)O[C@@]3(O)[C@@H]4CCCN4C(=O)[C@H](Cc4ccccc4)N3C2=O)C[C@@H]2c3cccc4[nH]cc(c34)C[C@H]21`, the Potency result in experiment [1], in experiment [2] and in experiment [4] was “inactive” in each case.

Take `CCOC(=O)C1=C(C)NC(C)=C(C(=O)OCC)C1c1ccccc1/C=C/C(=O)OC(C)(C)C`: the Potency result in experiment [1], in experiment [2] and in experiment [4] was “inactive” each time.

Turning to `COc1cc(O)c(C(=O)c2ccccc2)cc1S(=O)(=O)O`, the Potency entry in experiment [1], in experiment [2], in experiment [3] and in experiment [4] was “inactive” each time.

`Cc1c(C(=O)NN2CCCCC2)nn(-c2ccc(Cl)cc2Cl)c1-c1ccc(Cl)cc1`: the Potency result in experiment [1], in experiment [2], in experiment [3] and in experiment [4] was “inactive” in each case.

`CN(C)CC/C=C1\c2ccccc2Sc2ccc(Cl)cc21`: the results for the Potency in experiment [1], in experiment [3] and in experiment [6] were 10 µM (active), 25.1 µM (active) and 8.91 µM (active), respectively. The Potency result in experiment [2], in experiment [4] and in experiment [5] was “inactive” in each case.

With `CC(O)Cn1cnc2c1c(=O)n(C)c(=O)n2C` (stereo not given), the Potency result in experiment [1], in experiment [2], in experiment [3] and in experiment [4] was “inactive” throughout.

Turning to `CC[C@H](c1ccc(O)cc1)[C@@H](CC)c1ccc(O)cc1`, the Potency entry in experiment [1], in experiment [2] and in experiment [4] was “inactive” throughout.

Take `Cn1c(=O)c2c(ncn2C)n(C)c1=O`: the Potency result in experiment [1], in experiment [2] and in experiment [4] was “inactive” in each case.

With `Oc1ccc(Cl)cc1Cc1cc(Cl)ccc1O`, in experiment [2], the Potency result was “inactive”.

On to `CCCCCCc1ccc(O)cc1O`, for which the Potency entry in experiment [1] and in experiment [4] was “inactive” in each case. Moreover, the Potency in experiment [3] was 0.891 µM (active).

Consider `N/C(=N\N=C\c1ccc(Cl)cc1)N/N=C/c1ccc(Cl)cc1`, for which the Potency result in experiment [2] and in experiment [3] was “inactive” each time.

For `Oc1ccc(O)cc1`, the Potency entry in experiment [1] and in experiment [4] was “inactive” in each case.

As to `C1CCC(C(CC2CCCCN2)C2CCCCC2)CC1` (stereo not given), the Potency was 25.1 µM (active) in experiment [1] and 10 µM (active) in experiment [3].

For the compound `OCc1cc(C(O)CNCCCCCCOCCCCc2ccccc2)ccc1O` (stereo not given), the Potency result in experiment [1] and in experiment [4] was “inactive” each time.

For the compound `CC(C)N=C(N)/N=C(\N)Nc1ccc(Cl)cc1`, the Potency result in experiment [2] and in experiment [3] was “inactive” each time.

In the case of `Oc1c(Cl)cc(Cl)cc1Sc1cc(Cl)cc(Cl)c1O`, the Potency result in experiment [2] was “inactive”.

On to `CC(C)=CCC/C(C)=C/CC/C(C)=C/C(=O)OCC(=O)[C@@]1(O)CC[C@H]2[C@@H]3CCC4=CC(=O)C=C[C@]4(C)[C@H]3[C@@H](O)C[C@@]21C`, for which the Potency entry in experiment [1] and in experiment [4] was “inactive” throughout.

With `CCCCCCCCCCCCOCCOCCOCCOCCOCCOCCOCCOCCOCCO`, in experiment [2], the Potency entry is “inactive”. For the same compound, the Potency in experiment [3] was 8.91 µM (active).

For `N=C(N)c1ccc(OCCCOc2ccc(C(=N)N)cc2)cc1`, the Potency entry in experiment [2] was “inactive”.

As for `OC[C@H]1O[C@@H](n2cnc3c(=S)nc[nH]c32)[C@H](O)[C@@H]1O`, the Potency result in experiment [1] and in experiment [3] was “inactive” each time.

Consider `COc1ccc(-n2nc(CCC(=O)N(C)O)cc2-c2ccc(Cl)cc2)cc1`, for which the Potency entry in experiment [1] and in experiment [4] was “inactive” each time.

Take `COc1ccc(-c2cc(C(F)F)nn2-c2ccc(S(N)(=O)=O)cc2)cc1F`: the Potency entry in experiment [1], in experiment [2] and in experiment [4] was “inactive” each time.
